# Source: PubChem BioAssay (NCATS)
# “And” between values parts separate entries of the source, which are not always exact repeats. Equal values may be shown once. Records with an inconclusive call do not appear. The source made the active and inactive calls. Calls follow the shape of the dose curve; as a rule, active = well fitted inhibition curve with a large enough effect; inconclusive = small, poorly fitted or top-dose-only effect; inactive = flat fitted curve, though single readings scatter.
# Tested on: HEK293
# Experiment: Cytotoxic Profiling of Annotated Libraries Using Quantitative High-Throughput Screening (AID 1296008); also: nearly all actives have a fitted effect of over 60% in size
# Conditions: Five cell lines viability, CellTiter-Glo ATP luminescence, 48-72 h; max response: stronger effect = lower value
# Summary of the method: (§1)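 Compounds were pin-transferred onto cells and incubated 48 or 72 hr at 37 degree Celsius, 95% humidity. CellTiter-Glo was added, plates sat 10 min at room temperature, then ATP-coupled luminescence was imaged as the viability read-out.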
# % is scaled to controls: 0 for no effect and ±100 for the full control effect; potency is read from the fitted curve at half-maximal effect.
Compound,max response,Potency,outcome
C=C1c2cccc(O)c2C(O)=C2C(=O)[C@]3(O)C(O)=C(C(N)=O)C(=O)[C@@H](N(C)C)[C@@H]3[C@@H](O)[C@H]12,-1.35% (inactive),,
C/C=C/c1ccc(O)c(OC)c1,-2.94% (inactive),,
CC(=C(CCOC(=O)C(C)C)SSC(CCOC(=O)C(C)C)=C(C)N(C=O)Cc1cnc(C)nc1N)N(C=O)Cc1cnc(C)nc1N,-4.89% (inactive),,
C=C[C@H]1CN2CC[C@H]1C[C@@H]2[C@@H](O)c1ccnc2ccc(OC)cc12,-4.02% (inactive),,
O=C1C(CCS(=O)c2ccccc2)C(=O)N(c2ccccc2)N1c1ccccc1 (stereo not given),-3.91% (inactive),,
Cc1c[nH]c2ccccc12,2.22% (inactive),,
Cc1ccc(-c2ncc(Cl)cc2-c2ccc(S(C)(=O)=O)cc2)cn1,4.1% (inactive),,
CC(=O)OCC1=C(C(=O)O)N2C(=O)[C@@H](NC(=O)CSc3ccncc3)[C@H]2SC1,4.22% (inactive),,
CN(C)CCC[C@@]1(c2ccc(F)cc2)OCc2cc(C#N)ccc21,-9.91% (inactive),,
CCC(CC)(CC(=O)Nc1cccc(/C=C/c2nc(C3CCC3)cs2)c1)C(=O)O,-8.39% (inactive),,
O=[N+]([O-])c1ccc(/C=N\O)o1,-8.88% (inactive),,
CCN1CCN(C(=O)N[C@@H](C(=O)N[C@@H]2C(=O)N3C(C(=O)O)=C(CSc4nnnn4C)CS[C@H]23)c2ccc(O)cc2)C(=O)C1=O,-4.75% (inactive),,
C[C@H]1O[C@@H](O[C@H]2CC[C@@]3(C)[C@H](CC[C@@H]4[C@@H]3C[C@@H](O)[C@]3(C)[C@@H](C5=CC(=O)OC5)CC[C@]43O)C2)C[C@H](O)[C@@H]1O[C@H]1C[C@H](O)[C@H](O[C@H]2C[C@H](O)[C@H](O[C@@H]3O[C@H](CO)[C@@H](O)[C@H](O)[C@H]3O)[C@@H](C)O2)[C@@H](C)O1,,0.188 µM (active),
CC(CNC1CCCCC1)OC(=O)c1ccccc1 (stereo not given),-47.9% (inactive),,
CC1(COc2ccc(CC3SC(=O)NC3=O)cc2)CCCCC1 (stereo not given),0.676% (inactive),,
N[C@H](C(=O)O)[C@@H](O)c1ccc(O)c(O)c1,-0.734% (inactive),,
CN(C)CCOC(=O)C(c1ccccc1)C1(O)CCCC1 (stereo not given),,,inactive
CCCCN=C(N)N=C(N)N,,,inactive

Compound,max response,Potency,outcome
COC(=O)C(c1ccccc1Cl)N1CCc2sccc2C1 (stereo not given),4.89% (inactive),,
CCN(CC)CCOc1ccccc1C(=O)CCc1ccccc1,,11.9 µM (active),
CC(=O)Nc1ccc(OCC(O)CNC(C)C)cc1 (stereo not given),4.87% (inactive),,
Cc1cc(NS(=O)(=O)c2ccc(N)cc2)nc(C)n1,-0.689% (inactive),,
COc1ccc(CCN(C)CCCN2CCc3cc(OC)c(OC)cc3CC2=O)cc1OC,,,inactive
CC(C(=O)O)c1cccc(Oc2ccccc2)c1 (stereo not given),-4.21% (inactive),,
CCCCc1cc2ccccc2c(OCCN(C)C)n1,,18.8 µM (active),
NCCNC(=O)c1ccc(Cl)cn1,-1.7% (inactive),,
CCc1oc2ccccc2c1C(=O)c1cc(Br)c(O)c(Br)c1,-23.3% (inactive),,
Nc1nc(Cl)nc2c1ncn2[C@@H]1O[C@H](CO)[C@@H](O)[C@@H]1F,,1.5 µM (active),
CC[C@]12CCCN3CCc4c(n(c5ccccc45)C(=O)C1)[C@@H]32,,7.5 µM (active),
C[C@]12CCC(=O)C=C1C=C[C@@H]1[C@@H]2CC[C@@]2(C)[C@H]1CC[C@@]21CCC(=O)O1,,9.44 µM (active),
COc1cc([C@H]2Oc3cc([C@H]4Oc5cc(O)cc(O)c5C(=O)[C@@H]4O)ccc3O[C@@H]2CO)ccc1O,-17.6% (inactive),,
CC(O)Cn1cnc2c1c(=O)n(C)c(=O)n2C (stereo not given),1.15% (inactive),,
CC(=O)Nc1ccc(S(=O)(=O)Nc2ccc([N+](=O)[O-])cc2)cc1,-4.06% (inactive),,
COc1ccc(C(=O)c2ccccc2O)c(O)c1,-10.9% (inactive),,
CCCCN1C[C@H](O)[C@@H](O)[C@H](O)[C@H]1CO,-7.96% (inactive),,

# Tested on: HaCat
# Experiment: as above
# Conditions: Five cell lines viability, CellTiter-Glo ATP luminescence, 48-72 h; max response: stronger effect = lower value
# Summary of the method: as §1
Compound,max response,outcome,Potency
C=C1c2cccc(O)c2C(O)=C2C(=O)[C@]3(O)C(O)=C(C(N)=O)C(=O)[C@@H](N(C)C)[C@@H]3[C@@H](O)[C@H]12,-8.16% (inactive),,
C/C=C/c1ccc(O)c(OC)c1,,inactive,
CC(=C(CCOC(=O)C(C)C)SSC(CCOC(=O)C(C)C)=C(C)N(C=O)Cc1cnc(C)nc1N)N(C=O)Cc1cnc(C)nc1N,,inactive,
C=C[C@H]1CN2CC[C@H]1C[C@@H]2[C@@H](O)c1ccnc2ccc(OC)cc12,-4.58% (inactive),,
O=C1C(CCS(=O)c2ccccc2)C(=O)N(c2ccccc2)N1c1ccccc1 (stereo not given),,inactive,
Cc1c[nH]c2ccccc12,,inactive,
Cc1ccc(-c2ncc(Cl)cc2-c2ccc(S(C)(=O)=O)cc2)cn1,-27.8% (inactive),,
CC(=O)OCC1=C(C(=O)O)N2C(=O)[C@@H](NC(=O)CSc3ccncc3)[C@H]2SC1,0.118% (inactive),,
CN(C)CCC[C@@]1(c2ccc(F)cc2)OCc2cc(C#N)ccc21,-13.9% (inactive),,
CCC(CC)(CC(=O)Nc1cccc(/C=C/c2nc(C3CCC3)cs2)c1)C(=O)O,,inactive,
O=[N+]([O-])c1ccc(/C=N\O)o1,1.07% (inactive),,
CCN1CCN(C(=O)N[C@@H](C(=O)N[C@@H]2C(=O)N3C(C(=O)O)=C(CSc4nnnn4C)CS[C@H]23)c2ccc(O)cc2)C(=O)C1=O,-2.57% (inactive),,
C[C@H]1O[C@@H](O[C@H]2CC[C@@]3(C)[C@H](CC[C@@H]4[C@@H]3C[C@@H](O)[C@]3(C)[C@@H](C5=CC(=O)OC5)CC[C@]43O)C2)C[C@H](O)[C@@H]1O[C@H]1C[C@H](O)[C@H](O[C@H]2C[C@H](O)[C@H](O[C@@H]3O[C@H](CO)[C@@H](O)[C@H](O)[C@H]3O)[C@@H](C)O2)[C@@H](C)O1,,,0.596 µM (active)
CC(CNC1CCCCC1)OC(=O)c1ccccc1 (stereo not given),-18.5% (inactive),,
CC1(COc2ccc(CC3SC(=O)NC3=O)cc2)CCCCC1 (stereo not given),,inactive,
N[C@H](C(=O)O)[C@@H](O)c1ccc(O)c(O)c1,1.85% (inactive),,
CN(C)CCOC(=O)C(c1ccccc1)C1(O)CCCC1 (stereo not given),,inactive,
CCCCN=C(N)N=C(N)N,2.62% (inactive),,

Compound,max response,outcome,Potency
COC(=O)C(c1ccccc1Cl)N1CCc2sccc2C1 (stereo not given),4.22% (inactive),,
O=C1[C@H](CC[C@H](O)c2ccc(F)cc2)[C@@H](c2ccc(O)cc2)N1c1ccc(F)cc1,-6.94% (inactive) and -19.1% (inactive),,
CCN(CC)CCOc1ccccc1C(=O)CCc1ccccc1,,inactive,
CC(=O)Nc1ccc(OCC(O)CNC(C)C)cc1 (stereo not given),,inactive,
Cc1cc(NS(=O)(=O)c2ccc(N)cc2)nc(C)n1,,inactive,
COc1ccc(CCN(C)CCCN2CCc3cc(OC)c(OC)cc3CC2=O)cc1OC,-7.19% (inactive),,
CC(C(=O)O)c1cccc(Oc2ccccc2)c1 (stereo not given),-15.2% (inactive),,
CCCCc1cc2ccccc2c(OCCN(C)C)n1,,inactive,
NCCNC(=O)c1ccc(Cl)cn1,,inactive,
CCc1oc2ccccc2c1C(=O)c1cc(Br)c(O)c(Br)c1,,inactive,
Nc1nc(Cl)nc2c1ncn2[C@@H]1O[C@H](CO)[C@@H](O)[C@@H]1F,,,1.06 µM (active)
CC[C@]12CCCN3CCc4c(n(c5ccccc45)C(=O)C1)[C@@H]32,-22.7% (inactive),,
COc1cc([C@H]2Oc3cc([C@H]4Oc5cc(O)cc(O)c5C(=O)[C@@H]4O)ccc3O[C@@H]2CO)ccc1O,-5.16% (inactive),,
CC(O)Cn1cnc2c1c(=O)n(C)c(=O)n2C (stereo not given),-17.4% (inactive),,
CC(=O)Nc1ccc(S(=O)(=O)Nc2ccc([N+](=O)[O-])cc2)cc1,,inactive,
COc1ccc(C(=O)c2ccccc2O)c(O)c1,4.59% (inactive),,
CCCCN1C[C@H](O)[C@@H](O)[C@H](O)[C@H]1CO,-19.6% (inactive),,
